The whole screen tested about 5,500 compounds, of which about 2,000 (36%) were called active. Inconclusive results (about 18%) are left out. No stated cut-off is given here; in the data, active means normalized growth mostly below about 0.91 (no sharp cut-off); inconclusive means no clear call, values can overlap the other calls; inactive means mostly above about 0.92. This is one part of the list.
Assay: chemical genetic growth profiling, strain panel (AID 1159580);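 further: tested at 20 µM; growth read once vehicle control cultures reached saturation at 30 °C; 1 = growth at the plate median or of vehicle wells; lower values mean less growth of the strain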
Settings: growth OD

Measured: normalized growth

O=C(O)CCC(=O)OC[C@@H](NC(=O)C(Cl)Cl)[C@H](O)c1ccc([N+](=O)[O-])cc1
inactive: S. cerevisiae deletion strains, locus YJR043C, strain POL32, active compounds read low 0.977 | S. cerevisiae deletion strains, locus YJR066W, strain TOR1, active compounds read low 0.981 | S. cerevisiae deletion strains, locus YKL009W, strain mrt4, active compounds read low 1 | S. cerevisiae deletion strains, locus YKL068W, active compounds read low 0.962 | S. cerevisiae deletion strains, locus YKL085W, strain MDH1 (second series), active compounds read low 0.99 | S. cerevisiae deletion strains, locus YKL085W, strain MDH1, active compounds read low 0.99 | S. cerevisiae deletion strains, locus YKL160W, strain elf1, active compounds read low 0.98 | S. cerevisiae deletion strains, locus YKL190W, strain CNB1, active compounds read low 0.993 | S. cerevisiae deletion strains, locus YKR001C, strain vps1, active compounds read low 0.967 | S. cerevisiae deletion strains, locus YKR026C, strain gcn3, active compounds read low 0.984 | S. cerevisiae deletion strains, locus YKR091W, strain srl3, active compounds read low 0.971 | S. cerevisiae deletion strains, locus YLL001W, strain dnm1, active compounds read low 0.937 | S. cerevisiae deletion strains, locus YLL026W, active compounds read low 0.974 | S. cerevisiae deletion strains, locus YLL041C, strain sdh2, active compounds read low 0.993 | S. cerevisiae deletion strains, locus YLR027C, strain aat2, active compounds read low 0.99 | S. cerevisiae deletion strains, locus YLR039C, strain RIC1, active compounds read low 0.964 | S. cerevisiae deletion strains, locus YLR058C, strain SHM2, active compounds read low 0.976 | S. cerevisiae deletion strains, locus YLR102C, strain apc9, active compounds read low 0.977 | S. cerevisiae deletion strains, locus YLR113W, strain HOG1, active compounds read low 0.973 | S. cerevisiae deletion strains, locus YLR221C, strain rsa3, active compounds read low 0.918 | S. cerevisiae deletion strains, locus YLR258W, strain gsy2, active compounds read low 0.984 | S. cerevisiae deletion strains, locus YLR262C, strain YPT6 (second series), active compounds read low 0.966 | S. cerevisiae deletion strains, locus YLR262C, strain YPT6, active compounds read low 0.866 | S. cerevisiae deletion strains, locus YLR268W, strain sec22, active compounds read low 0.974 | S. cerevisiae deletion strains, locus YLR320W, strain mms22, active compounds read low 0.944 | S. cerevisiae deletion strains, locus YLR330W, strain CHS5, active compounds read low 0.985 | S. cerevisiae deletion strains, locus YLR342W, strain FKS1 (second series), active compounds read low 1.01 | S. cerevisiae deletion strains, locus YLR342W, strain FKS1, active compounds read low 0.986 | S. cerevisiae deletion strains, locus YLR357W, strain rsc2, active compounds read low 1 | S. cerevisiae deletion strains, locus YLR370C, strain arc18, active compounds read low 0.944 | S. cerevisiae deletion strains, locus YLR371W, strain rom2, active compounds read low 0.979 | S. cerevisiae deletion strains, locus YLR384C, strain iki3, active compounds read low 0.987 | S. cerevisiae deletion strains, locus YLR418C, strain cdc73, active compounds read low 0.974 | S. cerevisiae deletion strains, locus YML016C, strain PPZ1, active compounds read low 0.979 | S. cerevisiae deletion strains, locus YML032C, strain rad52, active compounds read low 0.968 | S. cerevisiae deletion strains, locus YML120C, strain ndi1, active compounds read low 0.936 | S. cerevisiae deletion strains, locus YML124C, strain tub3, active compounds read low 0.994 | S. cerevisiae deletion strains, locus YMR058W, strain fet3, active compounds read low 0.983 | S. cerevisiae deletion strains, locus YMR078C, strain ctf18, active compounds read low 0.978 | S. cerevisiae deletion strains, locus YMR125W, strain sto1, active compounds read low 0.962 | S. cerevisiae deletion strains, locus YMR129W, active compounds read low 0.988 | S. cerevisiae deletion strains, locus YMR205C, strain PFK2, active compounds read low 1.01 | S. cerevisiae deletion strains, locus YMR223W, strain ubp8, active compounds read low 0.997 | S. cerevisiae deletion strains, locus YMR231W, strain pep5, active compounds read low 0.996 | S. cerevisiae deletion strains, locus YMR263W, strain SAP30, active compounds read low 1.01 | S. cerevisiae deletion strains, locus YMR307W, strain GAS1, active compounds read low 1.05 | S. cerevisiae deletion strains, locus YNL067W, strain RPL9B, active compounds read low 1.03 | S. cerevisiae deletion strains, locus YNL071W, strain lat1, active compounds read low 0.989 | S. cerevisiae deletion strains, locus YNL153C, strain GIM3, active compounds read low 1.02 | S. cerevisiae deletion strains, locus YNL183C, strain NPR1, active compounds read low 0.93 | S. cerevisiae deletion strains, locus YNL209W, strain ssb2, active compounds read low 0.971 | S. cerevisiae deletion strains, locus YNL233W, strain BNI4, active compounds read low 1.02 | S. cerevisiae deletion strains, locus YNL248C, strain rpa49, active compounds read low 1.02 | S. cerevisiae deletion strains, locus YNL271C, strain bni1, active compounds read low 0.97 | S. cerevisiae deletion strains, locus YNL298W, strain CLA4, active compounds read low 0.983 | S. cerevisiae deletion strains, locus YNL307C, strain MCK1, active compounds read low 0.99 | S. cerevisiae deletion strains, locus YNL322C, strain KRE1 (second series), active compounds read low 0.962 | S. cerevisiae deletion strains, locus YNR049C, strain mso1, active compounds read low 0.972 | S. cerevisiae deletion strains, locus YNR052C, strain pop2, active compounds read low 0.989 | S. cerevisiae deletion strains, locus YOL006C, strain TOP1, active compounds read low 1.15 | S. cerevisiae deletion strains, locus YOL012C, strain htz1 0.661 | S. cerevisiae deletion strains, locus YOL147C, strain pex11, active compounds read low 0.988 | S. cerevisiae deletion strains, locus YOR001W, strain rrp6, active compounds read low 1.04 | S. cerevisiae deletion strains, locus YOR061W, strain CKA2, active compounds read low 0.967 | S. cerevisiae deletion strains, locus YOR069W, strain VPS5, active compounds read low 0.967 | S. cerevisiae deletion strains, locus YOR070C, strain gyp1, active compounds read low 0.999 | S. cerevisiae deletion strains, locus YOR080W, strain dia2, active compounds read low 0.98 | S. cerevisiae deletion strains, locus YOR083W, strain WHI5, active compounds read low 0.978 | S. cerevisiae deletion strains, locus YOR106W, strain vam3, active compounds read low 0.998 | S. cerevisiae deletion strains, locus YOR136W, strain idh2, active compounds read low 0.984 | S. cerevisiae deletion strains, locus YOR144C, strain elg1, active compounds read low 0.988 | S. cerevisiae deletion strains, locus YOR184W, strain ser1, active compounds read low 0.987 | S. cerevisiae deletion strains, locus YOR231W, strain MKK1, active compounds read low 0.971 | S. cerevisiae deletion strains, locus YOR265W, strain rbl2, active compounds read low 0.976 | S. cerevisiae deletion strains, locus YOR270C, strain vph1, active compounds read low 0.987 | S. cerevisiae deletion strains, locus YOR290C, strain snf2, active compounds read low 0.928 | S. cerevisiae deletion strains, locus YOR316C, strain cot1, active compounds read low 0.97 | S. cerevisiae deletion strains, locus YPL051W, strain arl3, active compounds read low 0.998 | S. cerevisiae deletion strains, locus YPL078C, strain atp4, active compounds read low 0.988 | S. cerevisiae deletion strains, locus YPL106C, strain sse1, active compounds read low 0.944 | S. cerevisiae deletion strains, locus YPL240C, strain hsp82, active compounds read low 0.995 | S. cerevisiae deletion strains, locus YPL256C, strain CLN2, active compounds read low 0.981 | S. cerevisiae deletion strains, locus YPR119W, strain clb2, active compounds read low 0.982 | S. cerevisiae deletion strains, locus YPR141C, strain kar3, active compounds read low 0.975 | S. cerevisiae deletion strains, locus YPR163C, strain tif3, active compounds read low 0.983 | S. cerevisiae deletion strains, locus YPR167C, strain met16, active compounds read low 0.991 | S. cerevisiae deletion strains, strain wtn01, active compounds read low 1 | S. cerevisiae strains, strain wild type, active compounds read low 0.984

From PubChem BioAssay AID1159580 (chemical genetic matrix, 2015)
